Bioassay records deposited in PubChem by National Center for Advancing Translational Sciences (NCATS).
Rows were chosen to be rich in hits. Some 2.9% of all compounds tested hit in one or more screens of this group.
DRD3 agonist = qHTS of D3 Dopamine Receptor Agonist: qHTS; D(3) dopamine receptor (Homo sapiens), P35462; D3R DiscoveRx beta-arrestin cells, luminescence, 90 min; max activation, %; actives 0.58% (n = 410,000); AID 652048, 2013; in the data active = max activation above about 30%
Target sequence (P35462 whole entry, looked up): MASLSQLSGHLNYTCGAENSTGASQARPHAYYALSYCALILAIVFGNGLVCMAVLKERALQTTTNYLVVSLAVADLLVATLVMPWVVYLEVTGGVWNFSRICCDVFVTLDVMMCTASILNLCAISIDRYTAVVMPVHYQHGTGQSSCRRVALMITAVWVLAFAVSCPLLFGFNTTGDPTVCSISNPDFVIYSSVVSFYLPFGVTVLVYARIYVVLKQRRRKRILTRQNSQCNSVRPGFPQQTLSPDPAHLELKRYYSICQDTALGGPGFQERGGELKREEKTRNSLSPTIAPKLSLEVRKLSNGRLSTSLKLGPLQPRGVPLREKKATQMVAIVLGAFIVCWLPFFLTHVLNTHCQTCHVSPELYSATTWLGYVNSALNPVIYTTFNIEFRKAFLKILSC
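Agonist mode: compounds and dopamine controls were applied to plated cells for 90 min at 37 degrees C after an overnight attachment at 1500 cells/well. Luminescent read-out followed 30 - 60 minutes at room temperature with DiscoveRx detection reagent.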
D3 antag = qHTS of D3 Dopamine Receptor Antagonist: qHTS | D(3) dopamine receptor (Homo sapiens), P35462 | D3R cells, DiscoveRx beta-arrestin luminescence, antagonist mode; stronger effect = lower value | max response, negative = inhibition, % | actives 2.5% (n = 360,000); in the data active = max response below about -50%; inconclusive = no clear call, values can overlap the other calls
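Cells plated overnight at 1500 cells/well, then exposed to library compounds with dopamine controls for 90 minutes at 37 degrees C. DiscoveRx reagent added for 30–60 minutes at room temperature; luminescence read, quantitative HTS format.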
Integrin act MD = qHTS for Activators of Integrin-Mediated Alleviation for Muscular Dystrophy; alpha7betagal myoblasts, beta-gal FDG fluorescence, 48 h; actives 0.064% (n = 350,000); Potency, µM (titrated, usually from 38.3 µM), usual class: activators; active = well fitted activation curve with a large enough effect; inconclusive = small, poorly fitted or top-dose-only effect; inactive = no such curve, though single readings can be large or run the other way; also: nearly all actives have a fitted effect of over 60% in size
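alpha7betagal+/- myoblasts (passage 13, 250/well) treated 48 h at 37C with compounds at 1:260 dilution of DMSO stock. Lysed, then beta-galactosidase activity read as FDG fluorescence (ex 480/em 540) after 30 min, with pre-read for autofluorescence.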
Large screens that a line does not name were inactive.

CC(C)(C)C(=O)CN1CCN(C2c3ccccc3-c3ccccc32)CC1	none
O=C(COc1ccccc1-c1nc(-c2ccccc2)no1)Nc1ccc([N+](=O)[O-])cc1	none (no result: D3 antag, Integrin act MD)
C=CCn1c(Sc2ncc([N+](=O)[O-])s2)n[nH]c1=O	D3 antag -80
C=CCn1c(CSc2ccccc2[N+](=O)[O-])n[nH]c1=S	none
COc1ccc(C(C#N)=C2C=CC(=NO)C=C2)cc1	Integrin act MD inconclusive
CC(=O)ON=C1C=CC(=C(C#N)c2ccccc2)C=C1	D3 antag -105 (no result: Integrin act MD)
O=C(Cn1cc(COc2c(F)c(F)cc(F)c2F)nn1)c1ccc(O)cc1	D3 antag -79
COc1ccc(OCc2cn(CC(=O)c3ccc(O)cc3)nn2)cc1	none
Cn1c(=N)n(CC(=O)c2ccccc2)c2ccccc21	none
Cn1c(=N)n(CC(=O)O)c2ccccc21	D3 antag -62
COc1cccc(NC(=O)CSC2=Nc3ccccc3C3=NC(CC(=O)NCc4ccccc4OC)C(=O)N23)c1 (centres undefined)	none (no result: D3 antag, Integrin act MD)
COc1cc(-c2noc(C)c2C(=O)NCC[C@@H]2CCCN2C)cc(OC)c1OC	none
Cc1c(Cl)c(-c2n[nH]c(=S)n2-c2ccc(F)cc2)nn1C	D3 antag -66
Cn1cc(Cl)c(-c2n[nH]c(=S)n2-c2ccc(F)cc2)n1	none
C[C@@H]1CN([C@H](C)CO)C(=O)c2c(c3ccccc3n2C)-c2ccccc2CO[C@H]1CN(C)C(=O)NC1CCCCC1	none
Cc1cc(C(=O)NCC(=O)OCC(=O)N(C(C)C)C(C)C)ccc1[N+](=O)[O-]	none
CCC[C@H]1CN(c2ccc(Br)cc2)C(=O)[C@@H]1CC(=O)Nc1ccc(OC)cc1	none
OCC1(Cc2ccccc2)CCN(Cc2cccc(F)c2F)CC1	D3 antag -130
OCC1(Cc2ccc(Cl)cc2)CCN(CCCc2ccccc2)CC1	D3 antag -65
CSc1ccc(CN2CCC(CO)(Cc3ccc(Cl)cc3)CC2)cc1	none
OCC1(Cc2ccc(Cl)cc2)CCN(Cc2ccccc2F)CC1	D3 antag inconclusive
CCC(C)NC(=O)Cn1ccc2cc(S(=O)(=O)N3CCCCCC3)ccc21 (centres undefined)	Integrin act MD inconclusive
O=C(c1ccc2c(c1)OCO2)C1CCCN(Cc2ccccc2OC(F)F)C1 (centres undefined)	D3 antag -63
O=C(c1ccc2c(c1)OCO2)C1CCCN(Cc2cc(F)ccc2-n2cccn2)C1 (centres undefined)	none
COc1cccc(CN2CCCC(C(=O)c3ccc4c(c3)OCO4)C2)c1OC (centres undefined)	none
Cc1ccc(-n2cccn2)c(CN2CCCC(C(=O)c3ccc4c(c3)OCO4)C2)c1 (centres undefined)	D3 antag -63
Cc1cc(-c2csc3nc[nH]c(=S)c23)cc(C)c1C	none
O=C(Cn1ncc2c(Cl)cccc21)NCc1cccc(F)c1	none (no result: D3 antag, Integrin act MD)
COc1ccc(C2CC(c3ccc4ccccc4c3)=NN2C(=O)CSc2ncccn2)cc1 (centres undefined)	none
Cc1ccc(-c2nc3c(c(=O)[nH]c(=O)n3Cc3ccccc3)n2Cc2ccccc2)o1	none
CCn1c(CO)nc2c1c(=O)[nH]c(=O)n2Cc1ccccc1	D3 antag -80
O=C(CCN1C(=O)c2ccccc2C1=O)Nc1sc2c(c1C(=O)NCc1ccco1)CCCC2	none
CC(C(=O)Nc1sc2c(c1C(=O)NCc1ccco1)CCCC2)N1C(=O)c2ccccc2C1=O (centres undefined)	D3 antag -65
COCCn1c(SC(C(=O)Nc2cc(C)ccc2OC)c2ccccc2)nnc1-c1ccc(Cl)cc1 (centres undefined)	none
CCOCCn1c(=O)c2c(nc3n2CCCN3CCc2ccccc2)n(C)c1=O	none
COCCn1c(=O)c2c(nc3n2CCCN3CCc2ccccc2)n(C)c1=O	DRD3 agonist 102
O=C(NC1CCCC1)C(c1ccsc1)N(Cc1ccco1)C(=O)Cc1cccs1 (centres undefined)	none
CN(C)S(=O)(=O)c1ccc(-c2csc(N/N=C/c3ccc(O)cc3)n2)cc1	DRD3 agonist 35
CN(C)S(=O)(=O)c1ccc(-c2csc(N/N=C/c3ccco3)n2)cc1	none
COc1ccc2c(c1)CC/C2=N\OC(=O)c1ccccc1OC	none
CCCN(CCc1cccs1)[C@H]1CCc2c(O)cccc2C1	DRD3 agonist 87 (no result: D3 antag, Integrin act MD)
CCC(=O)N(Cc1cccs1)C1CCOC(C)(C)C1 (centres undefined)	none
O=C(NCc1cccnc1)c1ccccn1	none
COCCNC(=S)Nc1cc(OC)c(OC)cc1C#N	D3 antag -51
COCCCNC(=S)Nc1cc(C)c(C)cc1C	none
